Measurements published in PubChem BioAssay (EPA / NIEHS).
Results filed as inconclusive are left out. Active and inactive are the calls of the source. How the source made its calls: active means hit-call score of the fitted dose curve at least 0.9, where 1 is the maximum; inconclusive means response in the unintended direction; inactive means score below 0.9.

What was measured:
[1] = NVS_IC_rCaDHPRCh_L: NovaScreen (NVS) Ion Channel Assay for rat Calcium Channel, Type L, Dihydropyridine Site (CaDHPRCh_L) (AID 2283320)
Summary of the method: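 Rat cortex membrane preparation; dihydropyridine-site radioligand displacement read 1 h post-dose by filtration and scintillation. Primary single-point screen 25 uM in duplicate, then concentration series to 50 uM maximum; DMSO as negative control.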

[2] = biological target: Sodium channel protein type 1 subunit alpha (Rattus norvegicus) (UniProt P04774); assay: NVS_IC_rNaCh_site2: NovaScreen (NVS) Ion Channel Assay for rat Sodium Channel, Site 2 (NaCh) (AID 2283322);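 further: hit means loss of radioligand binding signal relative to DMSO so AC50 marks displacement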
Summary of the method: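 Initial duplicate single-point testing at 25 uM, followed by concentration-response runs for actives. Binding of radioligand to rat forebrain membranes quantified after 1 h via filter-based radiodetection.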

[3] = biological target: human Serotonin, 5-Hydroxytryptamine Receptor 3 (5HT3), HTR3A (gene 3359) (UniProt P46098); assay: NVS_LGIC_h5HT3: NovaScreen (NVS) Ligand-Gated Ion Channel Assay for human Serotonin, 5-Hydroxytryptamine Receptor 3 (5HT3) (AID 2283325)
Sequence of human Serotonin, 5-Hydroxytryptamine Receptor 3 (5HT3), HTR3A (gene 3359) (P46098 whole entry, looked up): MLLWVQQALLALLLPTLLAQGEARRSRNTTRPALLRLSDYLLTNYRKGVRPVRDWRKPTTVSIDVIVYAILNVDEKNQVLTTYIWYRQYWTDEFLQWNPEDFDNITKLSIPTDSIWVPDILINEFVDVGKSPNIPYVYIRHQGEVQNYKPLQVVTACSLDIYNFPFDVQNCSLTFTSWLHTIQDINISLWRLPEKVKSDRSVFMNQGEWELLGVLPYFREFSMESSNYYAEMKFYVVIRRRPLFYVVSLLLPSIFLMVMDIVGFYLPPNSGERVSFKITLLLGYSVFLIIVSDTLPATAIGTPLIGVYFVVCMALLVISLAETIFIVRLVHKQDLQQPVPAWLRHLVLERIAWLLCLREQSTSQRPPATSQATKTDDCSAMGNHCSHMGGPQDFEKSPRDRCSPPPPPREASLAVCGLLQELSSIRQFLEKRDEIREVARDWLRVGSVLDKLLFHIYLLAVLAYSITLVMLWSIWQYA
Summary of the method: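 Initially tested at 25 uM in duplicate, then up to 50 uM in concentration-response for actives, compounds competed with a radioligand for HEK293-derived human 5-HT3 receptor. Bound counts were measured by filtration and scintillation at 1 h; loss of signal versus DMSO.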

[4] = biological target: rat Thyrotropin Releasing Hormone Receptor (TRH), Trhr (gene 25570) (UniProt Q01717); assay: NVS_GPCR_rTRH: NovaScreen (NVS) G Protein-Coupled Receptor Assay for rat Thyrotropin Releasing Hormone Receptor (TRH) (AID 2283329);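 further: hit means lower bound tracer signal versus DMSO baseline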
Sequence of rat Thyrotropin Releasing Hormone Receptor (TRH), Trhr (gene 25570) (Q01717 whole entry, looked up): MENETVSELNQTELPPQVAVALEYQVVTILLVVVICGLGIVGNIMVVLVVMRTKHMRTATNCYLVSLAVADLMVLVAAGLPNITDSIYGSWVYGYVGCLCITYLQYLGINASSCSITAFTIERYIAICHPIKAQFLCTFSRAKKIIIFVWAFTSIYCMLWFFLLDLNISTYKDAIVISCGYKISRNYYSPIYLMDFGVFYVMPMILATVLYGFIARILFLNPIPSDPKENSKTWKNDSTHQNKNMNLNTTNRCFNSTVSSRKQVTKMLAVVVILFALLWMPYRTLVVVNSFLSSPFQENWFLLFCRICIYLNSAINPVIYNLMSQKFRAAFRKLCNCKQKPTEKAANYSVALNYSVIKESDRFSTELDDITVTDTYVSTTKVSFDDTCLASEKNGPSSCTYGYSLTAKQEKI
Summary of the method: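 Cell-free radioligand binding on rat forebrain membranes; bound tracer measured by filter-based scintillation counting 4 hours after dosing. Loss of signal versus DMSO baseline indicates displacement; primary screen at 25 uM in duplicate, actives then run in concentration series.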

[5] = biological target: human Peripheral-type Benzodiazepine Receptor (PBR), TSPO (gene 706) (UniProt P30536); assay: NVS_MP_hPBR: NovaScreen (NVS) Membrane Protein Assay for human Peripheral-type Benzodiazepine Receptor (PBR) (AID 2283331);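 further: hits reduce radioligand binding relative to DMSO baseline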
Sequence of human Peripheral-type Benzodiazepine Receptor (PBR), TSPO (gene 706) (P30536 whole entry, looked up): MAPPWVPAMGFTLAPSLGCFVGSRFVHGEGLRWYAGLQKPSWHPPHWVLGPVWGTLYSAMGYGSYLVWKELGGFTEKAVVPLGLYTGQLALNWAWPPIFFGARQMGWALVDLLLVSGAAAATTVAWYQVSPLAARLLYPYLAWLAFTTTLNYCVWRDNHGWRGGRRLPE
Summary of the method: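 Cell-free binding to human colonic membrane preparations measured by filter-based scintillation counting after 1 h. Compounds first run at 25 uM in duplicate, then concentration series for actives; signal loss against DMSO baseline.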

[6] = biological target: Voltage-gated inwardly rectifying potassium channel KCNH2 (Homo sapiens) (UniProt Q12809); assay: NVS_IC_hKhERGCh: NovaScreen (NVS) Ion Channel Assay for human Potassium Channel ERG (KhERGCh) (AID 2283333)
Sequence of Voltage-gated inwardly rectifying potassium channel KCNH2 (Homo sapiens) (Q12809 whole entry, looked up): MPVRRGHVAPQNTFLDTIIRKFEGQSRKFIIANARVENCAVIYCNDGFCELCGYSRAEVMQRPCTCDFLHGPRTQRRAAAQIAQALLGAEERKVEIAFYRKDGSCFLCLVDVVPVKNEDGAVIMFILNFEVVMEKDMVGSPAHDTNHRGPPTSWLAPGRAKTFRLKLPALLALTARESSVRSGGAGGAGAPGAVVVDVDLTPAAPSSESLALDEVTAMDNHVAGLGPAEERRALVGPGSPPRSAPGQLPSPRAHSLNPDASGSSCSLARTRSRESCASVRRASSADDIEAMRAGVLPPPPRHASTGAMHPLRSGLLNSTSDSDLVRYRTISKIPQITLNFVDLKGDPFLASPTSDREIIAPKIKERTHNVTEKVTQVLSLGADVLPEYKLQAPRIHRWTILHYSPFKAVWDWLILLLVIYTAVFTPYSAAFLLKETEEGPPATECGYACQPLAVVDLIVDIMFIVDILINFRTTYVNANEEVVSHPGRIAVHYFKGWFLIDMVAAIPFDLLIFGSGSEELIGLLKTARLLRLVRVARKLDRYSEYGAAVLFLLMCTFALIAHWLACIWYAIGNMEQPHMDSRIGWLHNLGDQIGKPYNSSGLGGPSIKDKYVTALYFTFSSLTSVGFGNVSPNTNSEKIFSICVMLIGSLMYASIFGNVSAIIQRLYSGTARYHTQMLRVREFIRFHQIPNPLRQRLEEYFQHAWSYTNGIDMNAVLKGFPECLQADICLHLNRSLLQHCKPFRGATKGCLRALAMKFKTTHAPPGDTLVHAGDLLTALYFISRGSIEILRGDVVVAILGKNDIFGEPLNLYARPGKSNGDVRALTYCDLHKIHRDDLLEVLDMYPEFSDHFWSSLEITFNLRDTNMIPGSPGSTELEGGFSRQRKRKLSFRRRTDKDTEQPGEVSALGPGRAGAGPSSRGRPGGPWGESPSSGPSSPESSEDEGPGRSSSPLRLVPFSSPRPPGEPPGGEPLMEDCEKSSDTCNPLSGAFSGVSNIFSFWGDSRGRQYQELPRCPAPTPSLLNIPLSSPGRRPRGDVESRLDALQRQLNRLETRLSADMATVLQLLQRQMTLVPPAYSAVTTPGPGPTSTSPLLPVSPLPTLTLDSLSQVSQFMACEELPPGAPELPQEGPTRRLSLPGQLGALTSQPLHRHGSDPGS
Summary of the method: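 Membranes from CHO cells expressing human ERG; displacement of radioligand measured by filtration and scintillation after 0.75 h. Single-concentration duplicate screen at 25 uM, then concentration-response for actives; DMSO baseline.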

[7] = NVS_IC_rCaBTZCHL: NovaScreen (NVS) Ion Channel Assay for Calcium Channel, Type L, Benzothiazepine Site (CaBTZCHL) (AID 2283337)
Summary of the method: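 Test chemicals were added to rat cortical membranes and incubated 1.5 h with a tritiated or iodinated radioligand for the benzothiazepine site. Bound ligand was separated by filtration and counted. Actives from the 25 uM duplicate screen were retested in concentration series.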

[8] = biological target: bovine Gamma-Aminobutyric Acid Type A Receptor Agonist (GABAR Agonist), GABRA1 (gene 780973) (UniProt P08219); assay: NVS_LGIC_bGABAR_Agonist: NovaScreen (NVS) Ligand-Gated Ion Channel Assay for bovine Gamma-Aminobutyric Acid Type A Receptor Agonist (GABAR Agonist) (AID 2283338)
Sequence of bovine Gamma-Aminobutyric Acid Type A Receptor Agonist (GABAR Agonist), GABRA1 (gene 780973) (P08219 whole entry, looked up): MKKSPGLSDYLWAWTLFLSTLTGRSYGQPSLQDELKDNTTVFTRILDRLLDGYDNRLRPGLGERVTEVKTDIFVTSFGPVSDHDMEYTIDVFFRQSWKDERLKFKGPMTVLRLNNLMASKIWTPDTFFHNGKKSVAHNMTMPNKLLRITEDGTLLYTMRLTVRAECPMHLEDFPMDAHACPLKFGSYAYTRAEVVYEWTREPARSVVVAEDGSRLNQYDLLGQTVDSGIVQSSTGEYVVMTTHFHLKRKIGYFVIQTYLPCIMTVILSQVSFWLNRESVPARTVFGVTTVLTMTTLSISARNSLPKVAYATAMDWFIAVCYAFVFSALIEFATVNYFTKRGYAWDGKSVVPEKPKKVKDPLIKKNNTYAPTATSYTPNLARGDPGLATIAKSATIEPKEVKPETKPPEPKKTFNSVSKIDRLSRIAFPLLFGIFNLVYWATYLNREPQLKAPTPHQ
Summary of the method: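 Radioligand binding to bovine cerebellar membranes in agonist format, read by filter-based scintillation counting after 1 h. Primary screen in duplicate at 25 uM, with actives followed in concentration series. Gain of signal versus DMSO.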

[9] = biological target: rat Gamma-Aminobutyric Acid Type A Receptor, Non-Selective (GABAR-NonSelective), Gabra1 (gene 29705) (UniProt P62813); assay: NVS_LGIC_rGABAR_NonSelective: NovaScreen (NVS) Ligand-Gated Ion Channel Assay for rat Gamma-Aminobutyric Acid Type A Receptor, Non-Selective (GABAR-NonSelective) (AID 2283326)
Sequence of rat Gamma-Aminobutyric Acid Type A Receptor, Non-Selective (GABAR-NonSelective), Gabra1 (gene 29705) (P62813 whole entry, looked up): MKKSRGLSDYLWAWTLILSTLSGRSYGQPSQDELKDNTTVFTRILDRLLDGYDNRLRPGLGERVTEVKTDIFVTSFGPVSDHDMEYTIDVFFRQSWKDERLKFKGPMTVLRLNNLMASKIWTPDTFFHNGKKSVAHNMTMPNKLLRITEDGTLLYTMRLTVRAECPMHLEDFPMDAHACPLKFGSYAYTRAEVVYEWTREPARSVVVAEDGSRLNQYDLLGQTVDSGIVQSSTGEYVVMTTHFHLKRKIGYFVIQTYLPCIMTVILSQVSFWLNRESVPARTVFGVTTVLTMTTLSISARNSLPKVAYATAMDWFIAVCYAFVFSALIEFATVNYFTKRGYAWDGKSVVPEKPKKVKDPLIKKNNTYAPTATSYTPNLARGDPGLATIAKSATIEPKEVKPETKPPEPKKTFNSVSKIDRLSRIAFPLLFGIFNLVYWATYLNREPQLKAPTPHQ
Summary of the method: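 Compounds were first screened in duplicate at 25 uM, with actives run as singleton concentration series (max 50 uM). Binding of a radioligand to rat whole-brain GABA-A preparation was measured by filtration and scintillation counting after 1 h, DMSO baseline.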

[10] = biological target: rat Glutamate, AMPA Site (AMPA), Gria1 (gene 50592) (UniProt P19490); assay: NVS_LGIC_rAMPA: NovaScreen (NVS) Ligand-Gated Ion Channel Assay for rat Glutamate, AMPA Site (AMPA) (AID 2283324)
Summary of the method: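 Screening at 25 uM in duplicate preceded concentration series reaching 50 uM for qualifying compounds. Radioligand displacement on rat forebrain membranes, 1 h, filter-based scintillation readout; reduced binding relative to DMSO.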

[11] = biological target: Small conductance calcium-activated potassium channel protein 1 (Rattus norvegicus) (UniProt P70606); assay: NVS_IC_rKCaCh: NovaScreen (NVS) Ion Channel Assay for rat Potassium Channel, Ca2+ Act., VI (KCaCh) (AID 2283336)
Sequence of Small conductance calcium-activated potassium channel protein 1 (Rattus norvegicus) (P70606 whole entry, looked up): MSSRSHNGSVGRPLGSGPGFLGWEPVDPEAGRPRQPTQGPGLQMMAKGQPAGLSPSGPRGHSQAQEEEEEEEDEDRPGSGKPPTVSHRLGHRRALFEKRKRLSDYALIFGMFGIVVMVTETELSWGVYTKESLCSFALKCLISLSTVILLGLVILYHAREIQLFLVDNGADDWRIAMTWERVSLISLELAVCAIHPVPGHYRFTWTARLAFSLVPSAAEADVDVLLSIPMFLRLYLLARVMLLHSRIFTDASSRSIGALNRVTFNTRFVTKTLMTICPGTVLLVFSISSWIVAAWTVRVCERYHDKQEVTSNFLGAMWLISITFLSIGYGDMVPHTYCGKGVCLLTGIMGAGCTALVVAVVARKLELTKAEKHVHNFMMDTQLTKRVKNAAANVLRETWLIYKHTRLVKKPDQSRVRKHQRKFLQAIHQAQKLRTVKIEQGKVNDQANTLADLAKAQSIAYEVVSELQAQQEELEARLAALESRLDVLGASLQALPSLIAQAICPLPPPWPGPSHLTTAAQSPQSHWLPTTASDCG
Summary of the method: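 Filter-based scintillation counting of radioligand bound to rat forebrain membrane preparations, measured 1 h after compound addition. Primary screen used 25 uM in duplicate, with concentration-response follow-up; signal decrease relative to DMSO marks activity.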

[12] = biological target: rat Glutamate, NMDA Agonist Site (GluNMDA), Grin1 (gene 24408) (UniProt P35439); assay: NVS_LGIC_rGluNMDA_Agonist: NovaScreen (NVS) Ligand-Gated Ion Channel Assay for rat Glutamate, NMDA Agonist Site (GluNMDA) (AID 2283327)
Summary of the method: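 Radioligand displacement at the agonist site on rat forebrain membrane preparations, read by filter scintillation after 1 h. Chemicals were first run at 25 uM in duplicate; those passing threshold were titrated to a 50 uM maximum.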

[13] = biological target: rat Peripheral-type Benzodiazepine Receptor (PBR), Tspo (gene 24230) (UniProt P16257); assay: NVS_MP_rPBR: NovaScreen (NVS) Membrane Protein Assay for rat Peripheral-type Benzodiazepine Receptor (PBR) (AID 2283335)
Sequence of rat Peripheral-type Benzodiazepine Receptor (PBR), Tspo (gene 24230) (P16257 whole entry, looked up): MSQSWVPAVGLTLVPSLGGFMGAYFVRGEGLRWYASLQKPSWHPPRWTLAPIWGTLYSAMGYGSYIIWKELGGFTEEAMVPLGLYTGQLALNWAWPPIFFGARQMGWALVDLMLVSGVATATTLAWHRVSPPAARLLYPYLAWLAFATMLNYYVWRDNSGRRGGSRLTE
Summary of the method: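 Competitive displacement of specific radioligand from rat kidney membrane PBR, read by filtration and scintillation after 1 h. Compounds first tested at 25 uM in duplicate, then in concentration series; signal loss relative to DMSO.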

[14] = biological target: rat Glycine Receptor, Strychnine-sensitive (GlyRStrySens), Glra1 (gene 25674) (UniProt P07727); assay: NVS_LGIC_rGlyRStrySens: NovaScreen (NVS) Ligand-Gated Ion Channel Assay for rat Glycine Receptor, Strychnine-sensitive (GlyRStrySens) (AID 2283341)
Sequence of rat Glycine Receptor, Strychnine-sensitive (GlyRStrySens), Glra1 (gene 25674) (P07727 whole entry, looked up): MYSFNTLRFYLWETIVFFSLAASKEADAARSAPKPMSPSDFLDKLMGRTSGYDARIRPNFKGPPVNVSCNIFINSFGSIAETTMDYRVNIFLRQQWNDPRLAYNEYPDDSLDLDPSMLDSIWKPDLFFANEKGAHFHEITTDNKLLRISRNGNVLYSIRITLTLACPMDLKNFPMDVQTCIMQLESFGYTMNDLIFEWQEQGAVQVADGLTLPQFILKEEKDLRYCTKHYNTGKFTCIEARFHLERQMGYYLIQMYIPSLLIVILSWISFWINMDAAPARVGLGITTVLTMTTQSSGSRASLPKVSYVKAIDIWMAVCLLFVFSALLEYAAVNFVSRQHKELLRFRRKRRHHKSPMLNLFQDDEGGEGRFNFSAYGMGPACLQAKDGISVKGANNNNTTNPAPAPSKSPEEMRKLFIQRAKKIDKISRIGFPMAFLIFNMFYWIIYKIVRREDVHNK
Summary of the method: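 Radioligand displacement on rat spinal cord membranes, 1 hr, filter scintillation read-out. Single-concentration duplicate screen at 25 uM; chemicals meeting threshold (e.g., 30% inhibition) rerun in concentration-response up to 50 uM. Loss of binding fitted versus DMSO.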

[15] = biological target: human Constitutive Androstane Receptor (CAR), NR1I3 (gene 9970) (UniProt Q14994); assay: NVS_NR_hCAR_Antagonist: NovaScreen (NVS) Nuclear Receptor Binding Assay for human Constitutive Androstane Receptor Antagonism (CAR) (AID 2283344)
Sequence of human Constitutive Androstane Receptor (CAR), NR1I3 (gene 9970) (Q14994 whole entry, looked up): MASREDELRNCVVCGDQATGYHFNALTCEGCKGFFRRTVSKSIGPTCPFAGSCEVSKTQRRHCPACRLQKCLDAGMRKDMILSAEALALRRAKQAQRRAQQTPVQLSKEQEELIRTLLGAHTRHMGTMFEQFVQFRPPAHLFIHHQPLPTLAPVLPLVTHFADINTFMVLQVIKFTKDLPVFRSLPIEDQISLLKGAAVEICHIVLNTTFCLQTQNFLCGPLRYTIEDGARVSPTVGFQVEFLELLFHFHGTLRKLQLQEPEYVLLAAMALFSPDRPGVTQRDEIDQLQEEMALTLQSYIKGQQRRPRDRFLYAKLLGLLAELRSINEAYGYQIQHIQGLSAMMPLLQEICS
Summary of the method: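 Single 25 uM duplicate primary screen, with concentration-series follow-up on actives. Cell-free binding format run in antagonist mode, TR-FRET signal taken 1 h post-dose; activity is signal loss relative to DMSO.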

[16] = biological target: rat Glutamate, MK-801 Agonist Site (GluNMDA_MK801), Grin1 (gene 24408) (UniProt P35439); assay: NVS_LGIC_rGluNMDA_MK801_Agonist: NovaScreen (NVS) Ligand-Gated Ion Channel Assay for rat Glutamate, MK-801 Agonist Site (GluNMDA_MK801) (AID 2283340)
Summary of the method: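 Rat forebrain membrane preparation; MK-801-site radioligand binding read by filtration and scintillation after 1.5 h. Single-point 25 uM duplicate screen, followed by singleton concentration series to 50 uM max; DMSO baseline.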

NCBI gene 100848466 = assay: NVS_NR_bPR: NovaScreen (NVS) Nuclear Receptor Binding Assay for bovine Progextron Receptor (PR) (AID 2283343);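 further: actives lower bound radioligand signal below DMSO meaning displacement of the label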
Summary of the method: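 Competitive radioligand binding with membranes from bovine uterus, scintillation read-out at 18 h post-dose. Compounds first tested in duplicate at 25 uM, then actives in concentration series; loss-of-signal relative to DMSO.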

Cc1[nH]cnc1C[C@H]1CCc2c(C)c3ccccc3n2C1=O
AC50 [1]: 1.5 µM (active) | AC50 [2]: 10.4 µM (active) | AC50 [3]: 0.00204 µM (active) | outcome [4]: inactive | outcome [5]: inactive | AC50 [6]: 4.76 µM (active) | outcome [7]: inactive | AC50 [8]: 9.14 µM (active)

CCOC(=O)c1ccc(C2CCC(NC[C@H](O)COc3ccc(O)c(NS(C)(=O)=O)c3)CC2)cc1 (stereo partly specified)
AC50 [1]: 18.4 µM (active) | AC50 [2]: 3.33 µM (active) | AC50 [9]: 4.64 µM (active) | AC50 [6]: 10.1 µM (active) | AC50 [7]: 7.7 µM (active)

CCCN(C1CCN(C(=O)C2CCNCC2)CC1)[C@@H]1CCc2ccc(OC)cc2C1
outcome [1]: inactive | AC50 [2]: 7.66 µM (active) | outcome [7]: inactive

CNS(=O)(=O)c1cc(C(=O)N2CCC(CCN3C4CCC3CC(n3c(C)nc5ccccc53)C4)(c3cccc(F)c3)CC2)c(Cl)cc1F (stereo unspecified)
AC50 [1]: 6.97 µM (active) | AC50 [2]: 13.1 µM (active) | AC50 [7]: 7.92 µM (active)

O=C(O)CC(O)C(=O)O (stereo unspecified)
outcome [2]: inactive | outcome [10]: inactive | outcome [11]: inactive

CC1=CC(=O)CC(C)(C)C1
outcome [10]: inactive

CC(C)CC(C)(O)C#CC(C)(O)CC(C)C (stereo unspecified)
outcome [2]: inactive | outcome [6]: inactive

COc1ccc(-n2nc(C(F)F)cc2-c2ccc(S(C)=O)cc2)cc1 (stereo unspecified)
outcome [2]: inactive | outcome [12]: inactive | outcome [4]: inactive | AC50 [13]: 14.7 µM (active) | outcome [14]: inactive

COc1cccc(-c2ccc(/C=C\CN3CCCCCC3)cc2Cl)c1
AC50 [1]: 0.555 µM (active) | AC50 [2]: 1.33 µM (active) | outcome [3]: inactive | outcome [9]: inactive | AC50 [5]: 7.83 µM (active) | AC50 [6]: 5.95 µM (active) | AC50 [13]: 8.04 µM (active) | outcome [11]: inactive | AC50 [7]: 0.665 µM (active) | AC50 [8]: 10.5 µM (active) | outcome [14]: inactive | outcome [15]: inactive

CCc1cc(SCc2sc(-c3ccc(C(F)(F)F)cc3)nc2CN2CCN(c3ccc(OC)cc3)CC2)ccc1OCC(=O)O
AC50 [1]: 15.9 µM (active) | AC50 [2]: 25 µM (active) | outcome [5]: inactive | AC50 [13]: 1.81 µM (active) | outcome [16]: inactive | AC50 (NCBI gene 100848466): 40.3 µM (active)

Nc1ccc(Nc2ccccc2)cc1
AC50 [2]: 5.39 µM (active) | AC50 [5]: 11.2 µM (active) | outcome [6]: inactive
